Experimental findings from PubChem BioAssay (NCI) are described below.

Some test systems named below: SN12C renal; UO-31 renal; TK-10 renal; ACHN renal; CAKI-1 renal; A498 renal; CCRF-CEM leukemia; MOLT-4 leukemia; SR leukemia.
Holding throughout (assay): NCI-60 one-dose screen, 48 h (100 = growth as untreated, 0 = no growth, -100 = all killed)
What all share (conditions): 10 µM unless noted

Molecules are shown by their SMILES. This is part of a sample that, as a whole, favours compounds with a hit. Of some 83,000 tested, about 20% had one in any assay.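 Plates (96-well) were seeded with cells, treated with compound at one concentration, and incubated for 48 hours before percent growth was determined.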 Values without a mark were called inactive. Calls of active or inactive are those of the source. The calls were made as follows: active = growth percent below 10; inactive = the rest.

For `Clc1ncn[nH]1`, the growth with SN12C renal was 103%; in the assay on UO-31 renal it was 89.9%; in the assay with TK-10 renal, 93.8%; in the assay on ACHN renal it was 98.3%; in the assay on CAKI-1 renal, 92.5%; in the assay on A498 renal it was 106%. In addition, the growth in the assay on CCRF-CEM leukemia was 103%; with MOLT-4 leukemia it was 105%; in the assay on SR leukemia it was 94%.
As for `CN(C)c1cccc2c(S(=O)(=O)N[C@H]3CC[C@H]4[C@@H]5CCc6cc(O)ccc6[C@H]5CC[C@]34C)cccc12`, the growth in the assay on SN12C renal is 25.4%; with UO-31 renal, 10.7%; with TK-10 renal, 51.1%; in the assay with ACHN renal, 30.8%; in the assay on CAKI-1 renal it was 15.5%; with A498 renal, 49%. Moreover, the growth with MOLT-4 leukemia was 17.3%; with SR leukemia it was -16.1% (active).
Take `O=C(Nc1ccc(OCc2nnc(-c3ccccc3)o2)c(F)c1)Nc1ccc(Cl)c(C(F)(F)F)c1`: the growth in the assay with SN12C renal is 16.1%; with UO-31 renal, -19% (active); in the assay on TK-10 renal, 33.7%; in the assay on ACHN renal, 9.47% (active); with CAKI-1 renal it was 16.4%; with A498 renal it was 18%. Further, the figures for the growth in the assay with CCRF-CEM leukemia, in the assay with MOLT-4 leukemia and in the assay on SR leukemia were 18.9%, 13.7% and 0.0728% (active), respectively.
`C/C(=C\CCc1ccsc1)CC/C=C(\C)CCCN1CCC(CO)CC1`: the growth in the assay on SN12C renal is 51.5%; with UO-31 renal it was 23.4%; in the assay with TK-10 renal, 22.6%; in the assay with ACHN renal, 44%; in the assay on CAKI-1 renal it was 45.3%; with A498 renal, 25.5%. The growth with CCRF-CEM leukemia was 2.24% (active); in the assay on MOLT-4 leukemia, -22.2% (active); with SR leukemia, -44.8% (active).
Consider `COc1ccc(-c2cnnn2-c2cc(OC)c3c(c2)OCO3)cc1`, for which the growth in the assay with SN12C renal was 36.8%; in the assay on UO-31 renal, 50%; in the assay with TK-10 renal it was 40%; in the assay on ACHN renal, 38.8%; in the assay with CAKI-1 renal, 29.6%; in the assay with CCRF-CEM leukemia it was 0.869% (active). The growth in the assay on MOLT-4 leukemia was 4.11% (active); with SR leukemia it was -30.4% (active).
With `COc1ccc(-n2nnc(C(=O)O)c2-c2cc(OC)c(OC)c(OC)c2)cc1`, the growth with SN12C renal is 105%; with UO-31 renal, 110%; in the assay with TK-10 renal, 93.2%; in the assay on ACHN renal, 105%; in the assay on CAKI-1 renal it was 102%; in the assay with CCRF-CEM leukemia, 105%. In addition, the growth in the assay with MOLT-4 leukemia is 94%; in the assay on SR leukemia, 85.4%.
With `Cc1ccc2c(c1)C(=O)/C(=C/c1ncc([N+](=O)[O-])n1C)O2`, the growth was -15.3% (active) with SN12C renal; -39.7% (active) in the assay with UO-31 renal; -29.8% (active) in the assay with TK-10 renal; 5.3% (active) with ACHN renal; -32.1% (active) in the assay with CAKI-1 renal; 76.4% in the assay on A498 renal. Besides, the growth with MOLT-4 leukemia was -2.13% (active); with SR leukemia, 11%.
For `CCN1C[C@@H](C)n2c(c(O)c3c(=O)n(Cc4ccc(F)c(Cl)c4)nc(C(=O)NC)c32)C1=O`, the growth in the assay on SN12C renal was 9.18% (active); with UO-31 renal, 11%; with TK-10 renal, 31.6%; in the assay on ACHN renal, 13.7%; in the assay on CAKI-1 renal, 15.9%; in the assay with A498 renal, -7.58% (active). Besides, the growth in the assay on MOLT-4 leukemia is 21.6%; in the assay on SR leukemia it was 2.73% (active).
Take `O=C(/C(=N/O)S(=O)(=O)c1ccccc1)c1cccs1`: the growth in the assay with SN12C renal was 101%; in the assay with UO-31 renal, 96.8%; with TK-10 renal it was 89.5%; with ACHN renal, 112%; with CAKI-1 renal, 103%; in the assay on A498 renal, 103%. The growth in the assay with CCRF-CEM leukemia is 98.5%; in the assay with MOLT-4 leukemia, 104%; with SR leukemia, 85.9%.
Take `CCCCCCCCCCCCCCCCCc1nccn1CCO`: the growth is 52.2% in the assay on SN12C renal; 47.5% with UO-31 renal; 112% in the assay with TK-10 renal; 63.7% with ACHN renal; 72.5% in the assay on A498 renal; 79.7% with CCRF-CEM leukemia. The growth with MOLT-4 leukemia is 65.6%.
`Cc1cc(NCCCNc2ccnc3cc(Cl)ccc23)nc(N2CCN(C)CC2)n1`: the growth in the assay on SN12C renal is 77.6%; with UO-31 renal, 58.6%; in the assay on TK-10 renal it was 133%; in the assay on ACHN renal, 45.7%; with CAKI-1 renal it was 57%; with A498 renal, 82.4%. The growth in the assay on MOLT-4 leukemia was 21.2%; in the assay with SR leukemia, 0.0449% (active).
With `CC(C)(C)c1cc(O)c(O)c(C(C)(C)C)c1`, the growth in the assay with SN12C renal was 60.3%; in the assay on UO-31 renal it was 27.3%; in the assay with TK-10 renal it was 35.8%; in the assay with ACHN renal it was 18.3%; with A498 renal it was 60.6%; with MOLT-4 leukemia, 6.61% (active). Also, the growth in the assay with SR leukemia was 11.2%.
With `CCC(C)CC(C)C(=O)c1c(O)ccn(O)c1=O` (configuration not stated), the growth in the assay on SN12C renal was 21.2%; in the assay with UO-31 renal, 6.43% (active); with TK-10 renal, 83.7%; in the assay on ACHN renal, 16.6%; in the assay on CAKI-1 renal, 40.3%; with CCRF-CEM leukemia, 15.8%. Moreover, the growth was 9.61% (active) in the assay with MOLT-4 leukemia and 22.9% with SR leukemia.
Consider `O=C1/C(=C/c2ccc([N+](=O)[O-])o2)Oc2ccc(Cl)cc21`, for which the growth in the assay on SN12C renal is -41.6% (active); in the assay on UO-31 renal, -86.1% (active); in the assay on TK-10 renal it was -59.8% (active); in the assay on ACHN renal it was -61% (active); in the assay with CAKI-1 renal it was 3.65% (active); in the assay with A498 renal, 108%. In addition, the values for the growth in the assay with CCRF-CEM leukemia, in the assay with MOLT-4 leukemia and in the assay on SR leukemia were -23.4% (active), -12.4% (active) and 5.52% (active), respectively.
With `C[n+]1ccc(C#N)c2ccccc21`, the growth with SN12C renal was 104%; with UO-31 renal it was 55.4%; in the assay with TK-10 renal, 129%; with ACHN renal it was 81.9%; in the assay on A498 renal, 95.3%; in the assay on CCRF-CEM leukemia, 54.1%. Further, the growth in the assay with MOLT-4 leukemia is 64.5%; in the assay with SR leukemia it was 67.5%.
For the compound `CN1CCN(CC(=O)Nc2nc3c(s2)Nc2cc(Cl)c(Cl)cc2NC3=O)CC1`, the growth in the assay on SN12C renal was 109%; in the assay on UO-31 renal, 85.4%; in the assay with TK-10 renal it was 95.8%; in the assay with ACHN renal, 105%; with CAKI-1 renal, 102%; in the assay with A498 renal, 106%. For the same compound, the growth is 99.8% in the assay with CCRF-CEM leukemia, 90.8% with MOLT-4 leukemia and 98.8% in the assay with SR leukemia.
As for `CSc1nnc(C2=CC(=O)c3ccccc3C2=O)n1-c1ccccc1`, the growth was 104% in the assay with SN12C renal; 67.6% with UO-31 renal; 121% in the assay with TK-10 renal; 74.9% in the assay on ACHN renal; 88.5% with CAKI-1 renal; 99.4% in the assay on A498 renal. Further, the growth in the assay with CCRF-CEM leukemia is 36.8%; in the assay with MOLT-4 leukemia, 68.9%; in the assay on SR leukemia it was 70.2%.
Take `C/C(=C\CCc1ccsc1)CC/C=C(\C)CCCN1CCN(CCO)CC1`: the growth in the assay with SN12C renal was 55.2%; in the assay with UO-31 renal, 62.1%; in the assay on TK-10 renal, 40%; with ACHN renal, 50.6%; in the assay with CAKI-1 renal, 77.6%; in the assay on A498 renal, 39.2%. Besides, the growth in the assay on CCRF-CEM leukemia was 24.1%; in the assay on MOLT-4 leukemia, 2.14% (active); with SR leukemia, -29.1% (active).
As to `COc1ccc(Nc2nccc(N3CCN(c4c5ccc(Cl)cc5nc5ccc(OC)cc45)CC3)n2)cc1`, the growth in the assay on SN12C renal is 68.5%; with UO-31 renal, 47.5%; in the assay on TK-10 renal, 59.2%; in the assay on ACHN renal it was 57.8%; in the assay with CAKI-1 renal it was 71.5%; in the assay with CCRF-CEM leukemia, 4.07% (active). Further, the growth in the assay with MOLT-4 leukemia is -2.31% (active); with SR leukemia it was 21.1%.
For the compound `COC(=O)c1ccc2c(c1)nc(-c1ccc(O)c(OC)c1)n2-c1cc(C(C)(C)C)[nH]n1`, the growth in the assay with SN12C renal was 97.7%; with UO-31 renal, 50.9%; with TK-10 renal, 116%; in the assay on ACHN renal, 108%; in the assay with A498 renal, 90.5%; in the assay on CCRF-CEM leukemia, 93.1%. In addition, in the assay with MOLT-4 leukemia, the growth is 81.2%.
Consider `O=C1C(Cl)=C(N=Nc2c(Cl)c(O)c3ccccc3c2O)C(=O)c2ccccc21`, for which the growth in the assay on SN12C renal was 71.8%; in the assay with UO-31 renal, 70.4%; with TK-10 renal it was 116%; in the assay on ACHN renal, 77%; in the assay with CAKI-1 renal it was 88.9%; in the assay on A498 renal, 63.6%. Moreover, the growth with CCRF-CEM leukemia is 43.5%; in the assay with MOLT-4 leukemia, 62.1%; in the assay on SR leukemia, 34.9%.
As to `C[C@]12CC[C@@H]3c4ccc(O)cc4CC[C@H]3[C@@H]1CC[C@@H]2NS(=O)(=O)c1cccc(Br)c1`, the growth in the assay on SN12C renal was 69.8%; with UO-31 renal, 36.3%; in the assay on TK-10 renal, 75.4%; in the assay with ACHN renal, 58.9%; with CAKI-1 renal, 62.9%; in the assay with A498 renal, 65%. Besides, the growth was 36.3% in the assay on MOLT-4 leukemia and 27.1% with SR leukemia.
